A short description of assay [1]: growth inhibition of DIPG glioma cells, dose response, cell-based, SU-DIPG-XIII, MIPE4.0, CellTiter-Glo, qHTS (AID 1347061; cut-off not given, nearly all actives have AC50 up to about 37 µM;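 further: cells exposed to compound for 48 hours before readout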). The conditions noted are these: SU-DIPG-XIII viability, CellTiter-Glo ATP luminescence. On the technique in general: Cellular ATP, detected with luciferase, serves as a proxy for viable cell number.
Assay [2] in a line: SU-DIPG-VI glioma cell viability, MIPE4.0 library, CellTiter-Glo luminescence, qHTS (AID 1347066; cut-off not given, nearly all actives have AC50 up to about 30 µM;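 further: cells exposed to compound for 48 hours before readout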). The conditions noted are these: CellTiter-Glo ATP luminescence.
A short description of assay [3]: growth inhibition of DIPG glioma cells, dose response, cell-based, SU-DIPG-IV, MIPE4.0, CellTiter-Glo, qHTS (AID 1347063; cut-off not given, nearly all actives have AC50 up to about 30 µM;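 further: compound exposure lasted 48 hours before the viability readout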). The following applies: SU-DIPG-IV viability, CellTiter-Glo ATP luminescence.
The nature of assay [4]: growth inhibition of DIPG glioma cells, dose response, cell-based, SU-DIPG-XIII, MIPE5.0, CellTiter-Glo, qHTS (AID 1347064; cut-off not given, nearly all actives have AC50 up to about 23 µM). The conditions noted are these: SU-DIPG-XIII viability, CellTiter-Glo ATP luminescence.
Assay [5] can be described thus: JHH-DIPG-1 glioma cell viability, MIPE5.0 library, CellTiter-Glo luminescence, qHTS (AID 1347067; cut-off not given, nearly all actives have AC50 up to about 26 µM;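 further: cells exposed to compound for 48 hours before readout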). The following applies: JHH-DIPG-1 glioma viability, CellTiter-Glo ATP luminescence.
A short description of assay [6]: sensitizers of A549 cells to miR-34 induction, primary screen, imaging, A549 dox-inducible miR-34, nuclei and caspase counts (AID 1347080;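 active means compounds whose cell count with miR-34 switched on is under 0.7 times the count with it off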). The following applies: A549 miR-34 inducible, Hoechst nuclei count, 48 h.
Assay [7] in a line: survival rescue of mitochondrial mutant cells in low glucose, primary screen, MELAS cybrids, Rieske KO mouse fibroblasts, CellTiter-Glo (AID 1508586;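 active means mean z-score across replicates of 1.96 or higher in either the MELAS or the Rieske mutant cell line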;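 further: z relative to plate mean and SD of compound and empty wells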).
Assay [8] can be described thus: ovarian cancer cell viability with rucaparib, profiling panel, oncology-focused library, rucaparib conditional (AID 1508598). The following applies: patient-derived ovarian cancer cells, CellTiter-Glo viability, 144 h, stronger effect = lower value.
A short description of assay [9]: growth inhibition of DIPG glioma cells, dose response, cell-based, JHH-DIPG-1, MIPE4.0, CellTiter-Glo, qHTS (AID 1347062; cut-off not given, nearly all actives have AC50 up to about 27 µM). The conditions noted are these: JHH-DIPG-1 viability, CellTiter-Glo ATP luminescence.
Assay [10] is described as follows: viability loss in pontine glioma line – cell-based, SU-DIPG-XXV, MIPE5.0, CellTiter-Glo, qHTS, dose response (AID 1347065; cut-off not given, nearly all actives have AC50 up to about 26 µM;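 further: cells exposed to compound for 48 hours before ATP readout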). The following applies: CellTiter-Glo ATP luminescence.
Assay [11] can be described thus: SU-DIPG-XXV glioma cell viability, MIPE5.0 library, qHTS (AID 1347068; cut-off not given, nearly all actives have IC50 up to about 30 µM). For orientation: Quantitative high-throughput screening tests each substance at several concentrations.
Setting [12] is: stronger effect = lower value, cell number ratio, induced over uninduced.
Where [13] appears, read: measured here: relative caspase fold change +Dox/-Dox.
Setting [14] is: measured here: total cells with miR-34 induction, stronger effect = lower value.
Setting [15] is: measured here: total cells without miR-34 induction.
Where [16] appears, read: MELAS cybrid survival, CellTiter-Glo 48 h, stronger effect = higher value.
Where [17] appears, read: Rieske KO mouse fibroblast survival, CellTiter-Glo 72 h.

Where “and” joins values, the source holds several entries; their conditions need not be identical. Equal entries are not always repeated. Results filed as inconclusive are left out. Calls of active or inactive are those of the source.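 How the source made its calls, unless noted: active means normalized viability below 100% at a tested concentration; inactive means the rest.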

Turning to `C=C1[C@H](n2cnc3c(=O)[nH]c(N)nc32)C[C@H](O)[C@H]1CO`, the call in assay [1] and in assay [2] was inactive.

In the case of `CN(C)N=Nc1nc[nH]c1C(N)=O`, the compound was classed as inactive in [1], in assay [3], in assay [4] and in assay [5]. The fold change in [6] (setting [12]) is 0.887 (inactive) and 0.898 (inactive); in assay [6] (setting [13]) it was 1.47 and 1.18. Further, the cell count is 9080 and 7660 in [6] (setting [14]); 10200 and 8520 in assay [6] (setting [15]). Also, the z-score in [7] (setting [16]) is -0.353 (inactive) and -0.0151 (inactive); in [7] (setting [17]), 0.329 and 0.212. For the same compound, the viability (in general, a read-out of living cells in per cent, often relative to untreated cells) was 107% (inactive) in [8] (at 0.000305 µM, OCI-C5x cells, with rucaparib 10 µM, 100% = cells with rucaparib alone); 101% (inactive) in assay [8] (at 0.000305 µM, OCI-C5x cells, without rucaparib); 107% (inactive) in assay [8] (at 0.000305 µM, OCI-P5x cells, with rucaparib 20 µM, 100% = cells with rucaparib alone); 108% (inactive) in assay [8] (at 0.000305 µM, OCI-P5x cells, without rucaparib); 106% (inactive) in [8] (at 0.00122 µM, OCI-C5x cells, with rucaparib 10 µM, 100% = cells with rucaparib alone); 108% (inactive) in assay [8] (at 0.00122 µM, OCI-C5x cells, without rucaparib). The viability in assay [8] (at 0.00122 µM, OCI-P5x cells, with rucaparib 20 µM, 100% = cells with rucaparib alone) is 109% (inactive); in assay [8] (at 0.00122 µM, OCI-P5x cells, without rucaparib), 108% (inactive); in assay [8] (at 0.00488 µM, OCI-C5x cells, with rucaparib 10 µM, 100% = cells with rucaparib alone), 111% (inactive); in assay [8] (at 0.00488 µM, OCI-C5x cells, without rucaparib), 107% (inactive); in assay [8] (at 0.00488 µM, OCI-P5x cells, with rucaparib 20 µM, 100% = cells with rucaparib alone), 106% (inactive); in assay [8] (at 0.00488 µM, OCI-P5x cells, without rucaparib), 104% (inactive). Moreover, the viability in [8] (at 0.0195 µM, OCI-C5x cells, with rucaparib 10 µM, 100% = cells with rucaparib alone) is 105% (inactive); in [8] (at 0.0195 µM, OCI-C5x cells, without rucaparib) it was 105% (inactive); in [8] (at 0.0195 µM, OCI-P5x cells, with rucaparib 20 µM, 100% = cells with rucaparib alone), 103% (inactive); in [8] (at 0.0195 µM, OCI-P5x cells, without rucaparib), 112% (inactive); in [8] (at 0.0781 µM, OCI-C5x cells, with rucaparib 10 µM, 100% = cells with rucaparib alone) it was 111% (inactive); in assay [8] (at 0.0781 µM, OCI-C5x cells, without rucaparib), 109% (inactive). Moreover, the viability in assay [8] (at 0.0781 µM, OCI-P5x cells, with rucaparib 20 µM, 100% = cells with rucaparib alone) was 105% (inactive); in [8] (at 0.0781 µM, OCI-P5x cells, without rucaparib) it was 110% (inactive); in assay [8] (at 0.313 µM, OCI-C5x cells, with rucaparib 10 µM, 100% = cells with rucaparib alone) it was 112% (inactive); in assay [8] (at 0.313 µM, OCI-C5x cells, without rucaparib), 109% (inactive); in assay [8] (at 0.313 µM, OCI-P5x cells, with rucaparib 20 µM, 100% = cells with rucaparib alone) it was 105% (inactive); in assay [8] (at 0.313 µM, OCI-P5x cells, without rucaparib) it was 110% (inactive). The viability in assay [8] (at 1.25 µM, OCI-C5x cells, with rucaparib 10 µM, 100% = cells with rucaparib alone) is 116% (inactive); in assay [8] (at 1.25 µM, OCI-C5x cells, without rucaparib) it was 120% (inactive); in assay [8] (at 1.25 µM, OCI-P5x cells, with rucaparib 20 µM, 100% = cells with rucaparib alone), 104% (inactive); in assay [8] (at 1.25 µM, OCI-P5x cells, without rucaparib), 111% (inactive); in [8] (at 5 µM, OCI-C5x cells, with rucaparib 10 µM, 100% = cells with rucaparib alone), 201% (inactive); in assay [8] (at 5 µM, OCI-C5x cells, without rucaparib), 164% (inactive). The viability in [8] (at 5 µM, OCI-P5x cells, with rucaparib 20 µM, 100% = cells with rucaparib alone) was 99.7% (active); in assay [8] (at 5 µM, OCI-P5x cells, without rucaparib), 113% (inactive).

In the case of `CC[C@@H]1/C=C(\C)C[C@H](C)C[C@H](OC)[C@H]2O[C@@](O)(C(=O)C(=O)N3CCCC[C@H]3C(=O)O[C@H](/C(C)=C/[C@@H]3CC[C@H](Cl)[C@H](OC)C3)[C@H](C)[C@@H](O)CC1=O)[C@H](C)C[C@@H]2OC`, the compound was called inactive in assay [1] and in assay [2].

Turning to `CN(C)c1cc(NC(=O)CNC(C)(C)C)c(O)c2c1C[C@H]1C[C@H]3[C@H](N(C)C)C(=O)C(C(N)=O)=C(O)[C@@]3(O)C(=O)C1=C2O`, the outcome in assay [1], in assay [9] and in assay [2] was inactive. The z-score was 0.577 (inactive) in [7] (setting [16]) and 0.0397 in [7] (setting [17]).

For the compound `CCOC(=O)c1c(CSc2ccccc2)n(C)c2cc(Br)c(O)c(CN(C)C)c12`, the call in assay [1], in [2] and in [11] was inactive. For the same compound, the AC50 (in general, the midpoint of the concentration-response curve, whichever way the signal moves) in [10] is 20.9 µM (active). Also, the fold change is 0.89 (inactive) in assay [6] (setting [12]) and 0.958 in assay [6] (setting [13]). In addition, the cell count is 6100 in assay [6] (setting [14]) and 6850 in [6] (setting [15]). Besides, the z-score is -0.35 (inactive) in assay [7] (setting [16]) and -0.358 in assay [7] (setting [17]).

The values are drawn from PubChem BioAssay.
